# Compounds without any hit were thinned out: in the full panel of roughly 79,000, 15% have a hit. Unmarked numbers belong to inactive results. Activity calls are given as the source filed them. Cut-off read from the data, not from the text of the source: active = growth inhibition above about 70%; inactive = the rest.
# Experiment: NCI Yeast Anticancer Drug Screen. Data for the bub3 strain (AID 167)
# Settings: S. cerevisiae bub3 mutant strain, at 50.0 µM (retest, dose inferred, filed as 5.0), stronger effect = higher value
# In short: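 Compounds were applied to a genetically altered yeast strain carrying a cell-cycle control defect. Growth inhibition was scored against vehicle-treated controls.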
row,Compound,growth inhibition
1,O=C(CBr)N1c2ccccc2Sc2ccc3ccccc3c21,99% (active)
2,CC(C)(C)CC(C)(C)N[P+](NC(C)(C)CC(C)(C)C)(NC(C)(C)CC(C)(C)C)NC(C)(C)CC(C)(C)C,99% (active)
3,COc1ccc(/C=C/c2ccnnc2)c(OC)c1OC,15%
4,O=Cc1cc(-c2ccccc2)n(-c2ccccc2)c1-c1ccccc1,9%
5,CC(=O)Oc1ccc(/C=C/c2ccncc2)cc1,6%
6,OC(c1ccccc1)(c1ccccc1)c1ccc[cH-]1.OC(c1ccccc1)(c1ccccc1)c1ccc[cH-]1.[Fe+2],-1%
7,O=C1C=CC(=O)N1c1ccc(Cl)cc1Br,99% (active)
8,Cc1c(N)nc(C2CC(=O)N2CC(N)C(N)=O)nc1C(=O)NC(C(=O)NC(C)C(O)C(C)C(=O)NC(C(=O)NCCc1nc(-c2nc(C(=O)NCCNCC(C)O)cs2)cs1)C(C)O)C(OC1OC(CO)C(O)C(O)C1OC1OC(CO)C(O)C(OC(N)=O)C1O)c1cnc[nH]1 (stereo not drawn),96% (active)
9,CNC(=S)/N=c1/sc([N+](=O)[O-])c(C)n1C,5%
10,O=c1c2ccccc2ncn1Cc1ccccc1[N+](=O)[O-],42%
11,Cc1nn(C(=O)c2ccncc2)c(C)c1N=Nc1ccccc1[N+](=O)[O-],14%
12,CCC[CH2][Ge]([CH2]CCC)([CH2]CCC)[O]C(=O)C(OC(C)=O)c1ccccc1 (stereo not drawn),62%
13,Nc1ccc2c(c1)[nH]c(=O)c1cc(Cl)c(Cl)cc12,84% (active)
14,CCCCCCCCCCCCSC1=C(N)C(=O)c2ccccc2C1=O,-1%
15,CCC(C)(C)c1ccc(OCCO)c([N+](=O)[O-])c1,88% (active)
16,C/C(=N/O)c1cccc(C(F)(F)F)c1,-92%
17,CCCCCCN(S(=O)(=O)c1ccc([N+](=O)[O-])cc1)S(=O)(=O)c1ccc([N+](=O)[O-])cc1,50%
18,N#CC1=C(N)OC(c2ccccc2)=C(C#N)C1c1ccccc1[N+](=O)[O-] (stereo not drawn),-4%
19,COC1CCCCC1C(=O)C(C#N)C1CCCCC1C1CCCCC1 (stereo not drawn),-3%
20,COCCOC1=C(Cl)C(=O)c2c(O)ccc(O)c2C1=O,99% (active)
21,NC(CSSCC(N)C(=O)Nc1ccc2ccccc2c1)C(=O)Nc1ccc2ccccc2c1 (stereo not drawn),99% (active)
22,CSc1c(S(C)=O)c2ccccc2n1C (stereo not drawn),8%
23,CCCCCCCCCCCCCCCCNCCCCCCCC(=O)O,73% (active)

# Same assay, conditions: S. cerevisiae bub3 mutant strain, at 50.0 µM, stronger effect = higher value
row,Compound,growth inhibition
1,CCCCCCCCCCCCCCCC1=NCCN1C,99.3% (active)
2,C=CCNC(=O)c1ccccc1C(=O)O,68.2%
3,O=C(Nc1ccc(Cl)cc1Cl)OC(Cn1cncn1)c1ccc(Cl)cc1Cl (stereo not drawn),92.5% (active)
4,CC1=C(C)CC2C(=O)C(C(O)CC(C)C)=CC(=O)C2C1 (stereo not drawn),98.2% (active)
5,BrCc1ccccc1C[P+](c1ccccc1)(c1ccccc1)c1ccccc1,89.7% (active)
6,Cc1cn(C(C#N)=C(C#N)C#N)c2ccccc12,18.2%
7,O=C1OCCCOC(=O)c2cc(ccc2O)OCC#CC#CCOc2ccc(O)c1c2,86.2% (active)
8,O=[N+]([O-])c1cc2ccc(O)cc2c2ccccc12,96.2% (active)
9,COc1cc2c(oc(=O)c3cc(C)cc(OC)c32)c2c(C3OC(C)C(O)C(C)(O)C3O)ccc(O)c12 (stereo not drawn),89.8% (active)
10,Oc1c(Cl)cc(Cl)c(Cc2c(Cl)cc(Cl)c(O)c2Cl)c1Cl,-3.05%
11,N#CI1OC(C(F)(F)F)(C(F)(F)F)c2ccccc21,86.6% (active)
12,c1ccc2c(c1)[nH]c1c[n+]3c(c[n+]12)[nH]c1ccccc13,6%
13,CC1Cc2cc(O)c(O)cc2-c2cc(O)c(O)cc2CC1C (stereo not drawn),79.4% (active)
14,COc1ccc(C2c3cc4c(cc3OC(C)(O)C2C)OCO4)cc1 (stereo not drawn),98.3% (active)
15,Cc1ccc(C2(O)CC(c3ccc([N+](=O)[O-])o3)=NN2C(=O)COc2ccc(Cl)cc2)cc1 (stereo not drawn),37.6%
16,CCO[Si](CC)(OCC)OCC,-6%
17,C/C=C(/CCC1NCCC2c3ccccc3NC12)[Si](C)(C)C (stereo not drawn),5.6%
18,O=C(CBr)N1c2ccccc2Sc2ccc3ccccc3c21,91% (active)
19,CC(C)(C)CC(C)(C)N[P+](NC(C)(C)CC(C)(C)C)(NC(C)(C)CC(C)(C)C)NC(C)(C)CC(C)(C)C,90.5% (active)
20,COc1ccc(/C=C/c2ccnnc2)c(OC)c1OC,39.3%

row,Compound,growth inhibition
1,O=Cc1cc(-c2ccccc2)n(-c2ccccc2)c1-c1ccccc1,35.9%
2,CC(=O)Oc1ccc(/C=C/c2ccncc2)cc1,84.7% (active)
3,OC(c1ccccc1)(c1ccccc1)c1ccc[cH-]1.OC(c1ccccc1)(c1ccccc1)c1ccc[cH-]1.[Fe+2],70.4% (active)
4,O=C1C=CC(=O)N1c1ccc(Cl)cc1Br,58.4%
5,Cc1c(N)nc(C2CC(=O)N2CC(N)C(N)=O)nc1C(=O)NC(C(=O)NC(C)C(O)C(C)C(=O)NC(C(=O)NCCc1nc(-c2nc(C(=O)NCCNCC(C)O)cs2)cs1)C(C)O)C(OC1OC(CO)C(O)C(O)C1OC1OC(CO)C(O)C(OC(N)=O)C1O)c1cnc[nH]1 (stereo not drawn),93.8% (active)
6,CNC(=S)/N=c1/sc([N+](=O)[O-])c(C)n1C,44.9%
7,O=c1c2ccccc2ncn1Cc1ccccc1[N+](=O)[O-],26.2%
8,Cc1nn(C(=O)c2ccncc2)c(C)c1N=Nc1ccccc1[N+](=O)[O-],2.4%
9,CCC[CH2][Ge]([CH2]CCC)([CH2]CCC)[O]C(=O)C(OC(C)=O)c1ccccc1 (stereo not drawn),85% (active)
10,Nc1ccc2c(c1)[nH]c(=O)c1cc(Cl)c(Cl)cc12,9.65%
11,CCCCCCCCCCCCSC1=C(N)C(=O)c2ccccc2C1=O,11.3%
12,CCC(C)(C)c1ccc(OCCO)c([N+](=O)[O-])c1,72.4% (active)
13,C/C(=N/O)c1cccc(C(F)(F)F)c1,34.6%
14,CCCCCCN(S(=O)(=O)c1ccc([N+](=O)[O-])cc1)S(=O)(=O)c1ccc([N+](=O)[O-])cc1,56.9%
15,N#CC1=C(N)OC(c2ccccc2)=C(C#N)C1c1ccccc1[N+](=O)[O-] (stereo not drawn),39.1%
16,COC1CCCCC1C(=O)C(C#N)C1CCCCC1C1CCCCC1 (stereo not drawn),96.7% (active)
17,COCCOC1=C(Cl)C(=O)c2c(O)ccc(O)c2C1=O,90.3% (active)
18,NC(CSSCC(N)C(=O)Nc1ccc2ccccc2c1)C(=O)Nc1ccc2ccccc2c1 (stereo not drawn),89.5% (active)
19,CSc1c(S(C)=O)c2ccccc2n1C (stereo not drawn),-39.5%
20,CCCCCCCCCCCCCCCCNCCCCCCCC(=O)O,39.2%
